# Among all 220,000 compounds or so, about 370 (0.17%) were called active. The list comes from a sample in which actives are over-represented; it also holds similar structures and randomly drawn compounds. A number with no mark means an inactive call.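 How the source made its calls: active means inhibition above the mean inhibition of all tested compounds plus 3 SD, set separately per screening campaign (cut at about 2.9% in these data); inactive means the rest.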
# Target: Eukaryotic translation initiation factor 2-alpha kinase 3 (Homo sapiens) (UniProt Q9NZJ5)
# Sequence (Q9NZJ5 whole entry, looked up, the tested form may be a part): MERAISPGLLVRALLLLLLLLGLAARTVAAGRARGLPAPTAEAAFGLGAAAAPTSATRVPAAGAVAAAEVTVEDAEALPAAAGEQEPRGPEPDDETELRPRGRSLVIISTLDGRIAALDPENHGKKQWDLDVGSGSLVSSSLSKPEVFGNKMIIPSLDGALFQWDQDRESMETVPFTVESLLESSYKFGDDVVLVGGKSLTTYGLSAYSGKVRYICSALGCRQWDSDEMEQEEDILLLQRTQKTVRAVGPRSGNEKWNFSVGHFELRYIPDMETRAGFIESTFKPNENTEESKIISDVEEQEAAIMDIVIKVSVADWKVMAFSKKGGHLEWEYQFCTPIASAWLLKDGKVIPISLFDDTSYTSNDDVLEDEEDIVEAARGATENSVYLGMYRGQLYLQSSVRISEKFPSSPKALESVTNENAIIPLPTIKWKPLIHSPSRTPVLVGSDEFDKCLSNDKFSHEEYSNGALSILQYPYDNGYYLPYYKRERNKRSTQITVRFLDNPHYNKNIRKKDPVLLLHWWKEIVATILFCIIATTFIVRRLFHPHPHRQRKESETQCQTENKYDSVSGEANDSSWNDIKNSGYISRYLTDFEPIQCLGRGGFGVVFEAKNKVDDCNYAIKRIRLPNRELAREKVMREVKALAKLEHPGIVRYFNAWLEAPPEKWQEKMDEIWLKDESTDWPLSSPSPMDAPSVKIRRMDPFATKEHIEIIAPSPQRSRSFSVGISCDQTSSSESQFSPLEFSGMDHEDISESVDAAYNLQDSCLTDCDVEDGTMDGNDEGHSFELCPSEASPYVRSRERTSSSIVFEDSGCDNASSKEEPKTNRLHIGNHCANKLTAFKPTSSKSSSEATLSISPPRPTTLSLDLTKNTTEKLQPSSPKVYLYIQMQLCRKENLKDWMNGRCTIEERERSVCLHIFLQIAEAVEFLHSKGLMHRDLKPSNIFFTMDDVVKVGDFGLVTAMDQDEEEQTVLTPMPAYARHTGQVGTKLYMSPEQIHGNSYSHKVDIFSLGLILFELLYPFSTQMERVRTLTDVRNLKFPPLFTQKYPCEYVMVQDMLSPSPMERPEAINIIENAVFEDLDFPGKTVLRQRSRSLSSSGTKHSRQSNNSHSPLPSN
# Experiment: block of dimerizer-induced PERK translation repression, primary screen, PERK inhibitor project, CHO PERK-DD cells, SEAP luminescence, HTS (AID 1416);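 further: PERK kinase domain activated by AP20187 dimerizer at 100 nM; 0% = DMSO with dimerizer and 100% = rapamycin at 8.4 µM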
# Conditions: CHO PERK-DD fusion, SEAP luminescence translation reporter; at 5.6 µM; hits give high values
row,SMILES,inhibition
1,O=C(CCNc1n[nH]c(=O)[nH]c1=O)N/N=C\c1ccc(Br)cc1,1.9%
2,Cc1ccccc1-n1nc(C)c2cc(C(=O)NC3CC3)sc21,-1.39%
3,N#CC1=C(N)N(c2ccc(F)cc2)C(=O)C1,0.76%
4,C[C@H](NC(=O)NCCc1ccccc1)C(=O)O,1.63%
5,O=C(COC(=O)c1cnc(Cl)c(Cl)c1)NCc1ccco1,-0.25%
6,Cc1cccc(C(=O)Nc2ccc(C(=O)/C=C/c3cccs3)cc2)c1,-1.44%
7,Cc1ccc(S(=O)(=O)N(Cc2ccc(Cl)cc2)c2ccccc2C(=O)NCc2cccnc2)cc1,-0.82%
8,COCCNC(=O)CN(C(=O)CCC(=O)Nc1cc(C)on1)c1ccc(C)cc1C,3.05% (active)
9,COc1ccc(Oc2c(Cl)cnn(-c3ccccc3)c2=O)cc1,0.39%
10,Cn1nccc1NC(=O)Nc1ccc(OC(F)(F)F)cc1,4.03% (active)
11,COc1ccc2[nH]c(=S)cc(C)c2c1,3.26% (active)
12,C=C(C)C1CC=C(C)/C(=N\NC(=O)CNc2ccccc2OC)C1 (stereo not given),0.13%
13,O=C1C(Cc2ccc(O)cc2)NC(=S)N1Cc1ccccc1 (stereo not given),3.13% (active)
14,CC(CO)(CO)NC(=O)c1ccc(=O)[nH]n1,1.5%
15,CC(CC(=O)Nc1ccccc1)n1ccnc1 (stereo not given),0.1%
16,COC(=O)c1cc2n(n1)CCCNC2=O,0.06%
17,CCN(CC)CCNc1ccc(Cl)cc1[N+](=O)[O-],-0.09%
18,CC(C)CNC(=O)CC(NCC(C)C)C(=O)O (stereo not given),0.39%
19,O=C(NNC(=O)C1CCN(c2ncccn2)CC1)c1ccccc1,1.78%
20,CCOc1cnc(C(=O)NNC(=O)c2ccccc2Br)o1,1.53%

row,SMILES,inhibition
1,Cc1nnc(SCC(=O)NC2CCCC2)s1,3.36% (active)
2,c1ccc(COc2nsnc2N2CCOCC2)cc1,1.4%
3,CN(C)c1ccc(NC(=O)CSc2n[nH]c(-c3ccco3)n2)cc1,-0.7%
4,OCCN1CCN(C(=S)c2ccc(-c3ccccc3)cc2)CC1,0.18%
5,O=C(O)CC1(CC(=O)Nc2cccc(C(F)(F)F)c2)CCCC1,1.02%
6,CCOCCCNC(=O)Cc1cc(=O)[nH]c(=O)[nH]1,3.08% (active)
7,O=C(NC(=O)c1cc(OCC(F)(F)F)ccc1OCC(F)(F)F)Nc1ccccc1,0.87%
8,C=CCSc1nc(N)cc(=O)[nH]1,2.99% (active)
9,CC(C)CCSc1ncnc2c1oc1nc3c(cc12)COC(C)(C)C3,-0.1%
10,Cn1nccc1NS(=O)(=O)c1ccc(F)cc1,0.14%
11,O=S(=O)(c1ccc(NC(=S)NN=C(C2CC2)C2CC2)cc1)N1CCOCC1,1.01%
12,Cc1cc(C)n(CC(O)CN(c2ccccc2)S(=O)(=O)c2ccc3ccccc3c2)n1 (stereo not given),0.84%
13,CN1CCN(CCC(=O)N/N=C/C=C2\N(C)c3ccccc3C2(C)C)CC1,0.12%
14,CC(=O)NC(Cc1ccc(F)c(F)c1)C(=O)NC1CCN(C(=O)c2ccc(C)cc2)CC1 (stereo not given),0.06%
15,Cc1cccc(C)c1NC(=S)N(Cc1cccnc1)Cc1ccccc1Cl,-0.05%
16,COc1ccc(C(F)(F)F)cc1N/C=C\c1nnnn1-c1ccc(C)cc1,1.24%
17,CCCCn1nc(C(=O)Nc2ccc(S(=O)(=O)Nc3ncccn3)cc2)c2ccccc2c1=O,0.72%
18,COC(OC)c1ccnc(SCc2ccccc2Cl)n1,1.69%
19,COc1ccc(-n2c(C)nc3c(cnn3-c3ccccc3)c2=O)cc1,-0.16%
20,Cc1cnc(NC(=O)CSc2nnc(C)s2)s1,1.08%

row,SMILES,inhibition
1,Cc1nn(Cc2ccccc2Cl)c(C)c1NC(=O)Cn1nc([N+](=O)[O-])c(Cl)c1C,-0.58%
2,Cc1noc(C)c1C(=O)OCC(=O)N1CCN(S(=O)(=O)c2ccc3ccccc3c2)CC1,1.94%
3,COc1ccc([N+](=O)[O-])cc1N(CC(O)Cn1nnc2ccccc21)S(=O)(=O)c1ccc(C)cc1 (stereo not given),-0.77%
4,CS/C(=C\[N+](=O)[O-])Nc1ccc(C)cc1,1.47%
5,COc1cccc(C2SCC(=O)N2c2cccc(C)c2)c1OC (stereo not given),0.28%
6,NC(=O)c1ccc(N2CCOCC2)nc1,2.55%
7,COCc1c(C(=O)N/N=C/C2CC=CCC2)nnn1-c1nonc1N (stereo not given),0.44%
8,O=C(c1cccc(S(=O)(=O)N2CCCC2)c1)N(Cc1ccco1)C1CCS(=O)(=O)C1 (stereo not given),0.31%
9,O=C(NCCc1ccc(F)cc1)c1n[nH]c2ccccc12,0.75%
10,CCc1cc(CNC(=O)CC2C(=O)NCCN2CC2CCCCC2)on1 (stereo not given),-0.53%
11,CCOc1ccc(CCNC(=O)C(CC)n2nc(C)n3c(cc4sccc43)c2=O)cc1OCC (stereo not given),-0.56%
12,CN(C)S(=O)(=O)c1ccc(NC(=O)N2CCOCC2)cc1,0.79%
13,CN(C)C(=O)c1cc(Br)ccc1Cl,2.54%
14,O=C(O)CCCC(=O)Nc1ccccc1-n1ccnc1,3.15% (active)
15,N#Cc1c(NC(=O)c2ccc(N3CCOCC3)c([N+](=O)[O-])c2)sc2c1CCCC2,0.19%
16,O=C(Nc1ccccc1)OCc1cn(-c2ccc(Cl)cc2)nn1,1.21%
17,Cc1cc(NC(=O)COC(=O)COc2ccc(Cl)cc2C)c([N+](=O)[O-])cc1C,0.97%
18,Cc1ccc(C)c(NC(=S)NNC(=S)Nc2ccc(C(C)C)cc2)c1,0.16%
19,CCC(C)NCCOCCOc1ccc(Br)cc1C (stereo not given),-0.24%
20,CC(=O)c1ccc2c(c1)OCCOCCOc1ccc(C(C)=O)cc1OCCOCCO2,-1%

# From PubChem BioAssay AID1416 (The Scripps Research Institute Molecular Screening Center, 2008)
